Data taken from the supplement of paper PMC10849652.
About 7,900 targets were measured; listed, in parts, are those with a hit and a random draw of the rest. About 0.6% of all pairs of compound and target were hits.

compound: C1=CC2=NC=CN=C2C=C1/C=C/3\C(=O)NC(=O)S3; assay: log2 fold change, soluble protein after heating vs DMSO (PISA); higher = thermal stabilisation; K562 cells, 10 uM, 30 min; active = over 0.2 and 3.5 SD of the protein, either way, in both replicates (recomputed)
Method in brief: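 For each measurement, 10 μM compound was applied for 30 min to K562 cells at 2×10^6 cells/mL. Aliquots were heated for 3 min across 48°C-58°C, pooled, and extracted in PBS with 0.5% NP-40 at 4°C; the supernatant after 21,000xg for 90 min was soluble protein. This was quantified by TMTpro 16plex LC-MS/MS with channel sums equalised, and thermal stability was reported relative to control samples from duplicates, on a log2 fold-change scale.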

UniProt O60701, sequence (O60701 whole entry, looked up): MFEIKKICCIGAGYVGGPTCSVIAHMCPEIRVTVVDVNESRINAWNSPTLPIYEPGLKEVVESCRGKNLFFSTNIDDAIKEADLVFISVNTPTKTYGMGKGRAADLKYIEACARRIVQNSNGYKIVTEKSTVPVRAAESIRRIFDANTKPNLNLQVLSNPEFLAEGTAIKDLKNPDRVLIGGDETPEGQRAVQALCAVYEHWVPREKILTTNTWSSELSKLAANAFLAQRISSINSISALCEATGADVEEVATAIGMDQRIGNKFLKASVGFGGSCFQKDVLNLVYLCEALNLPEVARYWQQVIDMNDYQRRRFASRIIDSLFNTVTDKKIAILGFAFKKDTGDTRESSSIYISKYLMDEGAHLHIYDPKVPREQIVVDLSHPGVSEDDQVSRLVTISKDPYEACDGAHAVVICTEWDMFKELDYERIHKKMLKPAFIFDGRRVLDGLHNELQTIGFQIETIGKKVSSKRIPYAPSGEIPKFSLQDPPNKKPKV
UniProt Q15061, sequence (Q15061 whole entry, looked up): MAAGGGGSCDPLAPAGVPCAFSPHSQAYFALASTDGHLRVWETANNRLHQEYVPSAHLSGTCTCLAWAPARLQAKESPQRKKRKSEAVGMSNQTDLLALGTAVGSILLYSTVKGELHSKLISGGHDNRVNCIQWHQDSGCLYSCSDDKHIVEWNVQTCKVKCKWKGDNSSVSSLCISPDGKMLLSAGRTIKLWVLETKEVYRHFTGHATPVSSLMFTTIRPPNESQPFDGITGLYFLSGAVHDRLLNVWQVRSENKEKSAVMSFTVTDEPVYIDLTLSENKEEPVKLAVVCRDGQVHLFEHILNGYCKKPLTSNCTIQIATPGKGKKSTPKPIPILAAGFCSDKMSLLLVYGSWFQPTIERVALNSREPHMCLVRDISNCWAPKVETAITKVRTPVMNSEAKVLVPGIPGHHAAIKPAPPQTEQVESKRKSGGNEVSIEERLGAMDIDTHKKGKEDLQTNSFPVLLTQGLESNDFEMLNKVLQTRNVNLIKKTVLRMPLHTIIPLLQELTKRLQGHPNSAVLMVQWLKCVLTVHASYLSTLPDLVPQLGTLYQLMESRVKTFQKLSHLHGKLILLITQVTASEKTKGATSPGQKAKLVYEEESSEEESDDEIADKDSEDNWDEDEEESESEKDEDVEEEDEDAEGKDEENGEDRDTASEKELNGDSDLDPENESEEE
UniProt Q53S58, sequence (Q53S58 whole entry, looked up): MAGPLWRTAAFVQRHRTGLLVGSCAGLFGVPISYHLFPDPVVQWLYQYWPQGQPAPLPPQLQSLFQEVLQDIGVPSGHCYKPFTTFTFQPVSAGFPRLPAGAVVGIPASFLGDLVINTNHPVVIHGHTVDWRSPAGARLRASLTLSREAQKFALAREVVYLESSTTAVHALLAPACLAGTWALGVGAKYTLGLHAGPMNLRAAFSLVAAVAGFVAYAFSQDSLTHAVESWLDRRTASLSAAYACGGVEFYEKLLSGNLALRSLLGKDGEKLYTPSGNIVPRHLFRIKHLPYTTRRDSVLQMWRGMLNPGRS
UniProt Q9UHP3, sequence (Q9UHP3 whole entry, looked up): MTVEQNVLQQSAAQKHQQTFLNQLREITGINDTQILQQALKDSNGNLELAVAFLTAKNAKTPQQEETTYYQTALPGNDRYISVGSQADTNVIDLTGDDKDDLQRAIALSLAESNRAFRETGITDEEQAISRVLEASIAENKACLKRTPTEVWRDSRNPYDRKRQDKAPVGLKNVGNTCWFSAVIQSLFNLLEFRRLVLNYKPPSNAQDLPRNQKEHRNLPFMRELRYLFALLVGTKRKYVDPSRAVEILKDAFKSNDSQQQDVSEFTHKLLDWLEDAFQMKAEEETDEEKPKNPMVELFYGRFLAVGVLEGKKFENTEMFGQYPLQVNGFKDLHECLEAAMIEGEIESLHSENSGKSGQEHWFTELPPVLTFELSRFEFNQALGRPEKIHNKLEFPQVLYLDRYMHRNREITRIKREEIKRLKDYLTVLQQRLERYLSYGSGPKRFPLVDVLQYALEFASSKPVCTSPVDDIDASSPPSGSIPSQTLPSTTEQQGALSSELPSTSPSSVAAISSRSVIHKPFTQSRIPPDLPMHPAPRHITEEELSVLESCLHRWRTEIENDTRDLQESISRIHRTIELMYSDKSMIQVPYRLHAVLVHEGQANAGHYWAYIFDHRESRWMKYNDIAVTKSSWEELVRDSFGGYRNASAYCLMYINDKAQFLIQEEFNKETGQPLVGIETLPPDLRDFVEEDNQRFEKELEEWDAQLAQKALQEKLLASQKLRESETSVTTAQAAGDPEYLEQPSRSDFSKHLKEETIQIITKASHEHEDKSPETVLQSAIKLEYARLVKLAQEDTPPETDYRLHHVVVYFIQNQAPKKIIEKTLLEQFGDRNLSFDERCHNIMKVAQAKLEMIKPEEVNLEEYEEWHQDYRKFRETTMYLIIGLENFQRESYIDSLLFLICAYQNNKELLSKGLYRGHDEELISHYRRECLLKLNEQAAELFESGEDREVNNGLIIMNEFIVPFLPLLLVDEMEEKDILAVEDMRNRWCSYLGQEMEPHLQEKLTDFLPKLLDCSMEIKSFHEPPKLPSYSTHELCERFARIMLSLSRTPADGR
UniProt O43396, sequence (O43396 whole entry, looked up): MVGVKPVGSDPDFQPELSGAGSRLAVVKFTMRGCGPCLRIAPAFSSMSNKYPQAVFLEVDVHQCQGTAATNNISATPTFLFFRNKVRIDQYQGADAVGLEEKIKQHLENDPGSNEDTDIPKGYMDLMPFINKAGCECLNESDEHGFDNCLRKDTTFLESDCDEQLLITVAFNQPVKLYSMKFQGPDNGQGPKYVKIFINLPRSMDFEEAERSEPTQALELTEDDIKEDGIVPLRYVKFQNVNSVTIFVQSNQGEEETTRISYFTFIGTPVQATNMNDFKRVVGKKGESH
UniProt P43897, sequence (P43897 whole entry, looked up): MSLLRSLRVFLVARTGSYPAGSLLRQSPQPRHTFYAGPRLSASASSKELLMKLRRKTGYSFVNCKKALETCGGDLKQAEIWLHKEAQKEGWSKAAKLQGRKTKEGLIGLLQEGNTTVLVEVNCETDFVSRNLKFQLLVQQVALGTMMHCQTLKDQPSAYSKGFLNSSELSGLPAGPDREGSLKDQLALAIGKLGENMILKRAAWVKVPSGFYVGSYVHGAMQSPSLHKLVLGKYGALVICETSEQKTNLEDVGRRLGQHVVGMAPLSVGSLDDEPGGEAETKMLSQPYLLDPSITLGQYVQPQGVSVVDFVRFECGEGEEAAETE
UniProt O43592, sequence (O43592 whole entry, looked up): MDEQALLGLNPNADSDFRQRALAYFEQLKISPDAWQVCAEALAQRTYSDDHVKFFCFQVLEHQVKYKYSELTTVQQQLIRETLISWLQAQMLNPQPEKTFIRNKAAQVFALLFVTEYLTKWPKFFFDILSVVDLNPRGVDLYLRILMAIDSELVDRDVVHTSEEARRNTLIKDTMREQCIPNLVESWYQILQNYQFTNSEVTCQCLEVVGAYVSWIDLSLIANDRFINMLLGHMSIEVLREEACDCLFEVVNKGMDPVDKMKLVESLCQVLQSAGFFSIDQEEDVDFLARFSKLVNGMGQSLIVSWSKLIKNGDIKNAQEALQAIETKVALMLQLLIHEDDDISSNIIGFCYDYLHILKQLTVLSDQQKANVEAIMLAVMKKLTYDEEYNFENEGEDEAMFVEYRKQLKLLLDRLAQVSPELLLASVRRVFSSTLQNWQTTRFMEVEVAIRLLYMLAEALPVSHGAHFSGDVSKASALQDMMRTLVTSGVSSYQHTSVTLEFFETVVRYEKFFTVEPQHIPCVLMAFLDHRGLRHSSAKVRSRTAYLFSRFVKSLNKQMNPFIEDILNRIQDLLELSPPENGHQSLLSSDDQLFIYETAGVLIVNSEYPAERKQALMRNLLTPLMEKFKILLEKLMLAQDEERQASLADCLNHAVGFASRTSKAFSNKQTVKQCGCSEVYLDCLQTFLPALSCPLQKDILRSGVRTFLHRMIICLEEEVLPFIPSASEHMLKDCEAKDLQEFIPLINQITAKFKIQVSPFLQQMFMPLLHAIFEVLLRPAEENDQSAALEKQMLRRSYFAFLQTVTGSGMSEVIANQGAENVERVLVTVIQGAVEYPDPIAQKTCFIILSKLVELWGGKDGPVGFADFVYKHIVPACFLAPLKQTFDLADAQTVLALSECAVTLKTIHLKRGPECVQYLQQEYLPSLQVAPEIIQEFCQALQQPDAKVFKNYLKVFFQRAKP
UniProt Q96AX1, sequence (Q96AX1 whole entry, looked up): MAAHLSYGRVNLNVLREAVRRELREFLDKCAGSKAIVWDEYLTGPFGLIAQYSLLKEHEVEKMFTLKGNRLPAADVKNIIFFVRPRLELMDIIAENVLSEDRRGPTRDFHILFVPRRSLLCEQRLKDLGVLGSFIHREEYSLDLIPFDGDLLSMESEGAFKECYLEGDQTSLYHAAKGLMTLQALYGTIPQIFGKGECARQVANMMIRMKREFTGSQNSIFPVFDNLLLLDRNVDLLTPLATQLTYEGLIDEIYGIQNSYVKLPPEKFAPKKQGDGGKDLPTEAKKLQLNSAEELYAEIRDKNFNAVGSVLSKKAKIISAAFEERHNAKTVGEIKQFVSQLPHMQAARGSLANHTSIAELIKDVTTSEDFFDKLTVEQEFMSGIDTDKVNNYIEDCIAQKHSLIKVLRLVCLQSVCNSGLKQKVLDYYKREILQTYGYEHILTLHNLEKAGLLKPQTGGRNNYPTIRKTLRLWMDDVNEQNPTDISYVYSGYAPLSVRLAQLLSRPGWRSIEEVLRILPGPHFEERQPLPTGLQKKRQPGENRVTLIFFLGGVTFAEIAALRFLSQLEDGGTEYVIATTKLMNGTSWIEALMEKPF
UniProt Q969T4, sequence (Q969T4 whole entry, looked up): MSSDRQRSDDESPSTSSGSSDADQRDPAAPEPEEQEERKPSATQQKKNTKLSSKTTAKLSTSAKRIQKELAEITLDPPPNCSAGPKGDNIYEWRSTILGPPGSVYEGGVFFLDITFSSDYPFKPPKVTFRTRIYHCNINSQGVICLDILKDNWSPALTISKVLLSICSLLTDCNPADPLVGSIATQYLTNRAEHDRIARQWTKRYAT
UniProt Q8N4H5, sequence (Q8N4H5 whole entry, looked up): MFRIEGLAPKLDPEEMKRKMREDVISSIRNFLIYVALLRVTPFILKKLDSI

log2 fold change, inactive:
TRAPPC8 (UniProt Q9Y2L5) -0.007, TOMM5 isoform 2 (UniProt Q8N4H5) 0.052, TTC33 (UniProt Q6PID6) -0.107, TSFM (UniProt P43897) 0.044, XPO6 (UniProt Q96QU8) -0.15, VPS35L (UniProt Q7Z3J2) 0.059, UBE4B isoform 4 (UniProt O95155) 0.055, TOP2A isoform 4 (UniProt P11388) 0.23, TMEM128 (UniProt Q5BJH2) 0.067, WASH2P (UniProt Q6VEQ5) 0.038, UTP3 (UniProt Q9NQZ2) 0, UGDH (UniProt O60701) -0.174, WDR43 (UniProt Q15061) 0.015, TNFRSF10A (UniProt O00220) -0.012, XPOT (UniProt O43592) 0.065, VPS33A (UniProt Q96AX1) 0.013, VPS13B (UniProt Q7Z7G8) -0.025, TMEM63B (UniProt Q5T3F8) 0.012, U2AF2 (UniProt P26368) -0.004, TMEM120A (UniProt Q9BXJ8) 0.236, TXN2 (UniProt Q99757) 0.098, TOM1 isoform 2 (UniProt O60784) -0.016, VPS33B (UniProt Q9H267) 0.053, TOM1L1 (UniProt O75674) 0.037, USP48 isoform 8 (UniProt Q86UV5) -0.013, TTC4 (UniProt O95801) -0.007, VDAC1 (UniProt C9JI87) 0.124, UCHL5 isoform 3 (UniProt Q9Y5K5) 0.125, TXNL1 (UniProt O43396) -0.018, TMEM177 (UniProt Q53S58) -0.015, USP25 isoform 3 (UniProt Q9UHP3) 0.005, UBE2E3 (UniProt Q969T4) 0.009, TMEM263 (UniProt Q8WUH6) -0.013, UFD1 isoform 1 (UniProt Q92890) 0.015, VAMP7 (UniProt P51809) 0.007, VPS8 (UniProt Q8N3P4) 0.031
